Activity calls are given as the source filed them.
Legend:
Albumin (Bos taurus) = Albumin (Bos taurus) (UniProt P02769); experiment: compounds binding labelled BSA control protein – biochemical, small-molecule microarray, Alexa647 label, 635/667 nm fluorescence, artefact control for SMM control protein annotation, profiling panel (AID 1118); settings: BSA-A647 binding, fluorescence 635 nm, higher = more signal;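 further: score merges 667 nm emission intensity and signal-to-noise per printed compound spot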
[1] = probe aXIP binding to arrayed compounds – biochemical, NeuroSMM set, 635/667 nm fluorescence, primary screen (AID 1119); settings: small-molecule microarray, higher = more signal, called active from +8 up or from −8 down;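 further: probe is the protein aXip251-270 applied at 1 µg/mL to compound-printed slides; binding of probe to printed compounds measured as 667 nm fluorescence plus signal to noise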
[2] = probe aNOTCH3 binding on compound microarray – biochemical, small-molecule microarray, 635/667 nm fluorescence, primary screen (AID 1120); settings: higher = more signal;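 further: probe is a biotin-tagged antibody raised against NOTCH3 rather than NOTCH3 protein; score merges spot fluorescence near 667 nm with spot signal to noise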
[3] = probe aNOTCH2 binding on compound microarray – biochemical, small-molecule microarray, 635/667 nm fluorescence, primary screen (AID 1121); settings: higher = more signal;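 further: score merges feature fluorescence read at 667 nm with its signal to noise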
[4] = target: Carbonic anhydrase 2 (Homo sapiens) (UniProt P00918); experiment: compounds binding carbonic anhydrase 2 – biochemical, small-molecule microarray, Alexa647-labelled CAII, profiling panel (AID 1122); settings: CAII-A647 binding fluorescence, higher = more signal
[5] = COS7 lysate on small-molecule microarray, probe aHis, 635 nm (AID 1123); settings: COS7 cell lysate, fluorescence, higher = more signal;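 further: z-score combines 667nm fluorescence intensity with signal-to-noise per printed compound spot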
[6] = probe aLAP1 signal on lysate-treated microarray – cell lysate, small-molecule microarray, COS7 lysate, primary screen (AID 1124); settings: probe aLAP1, fluorescence, higher = more signal;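 further: lysate comes from COS7 cells expressing LAP1 and is applied at 0.3 µg/mL; score merges spot fluorescence near 667 nm with signal-to-noise over triplicate slides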
Sam68 (KHDRBS1) = experiment: compounds binding KHDRBS1 protein – biochemical, small-molecule microarray, 635 nm fluorescence, primary screen (AID 1125); settings: higher = more signal;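 further: score merges 667 nm channel intensity with signal to noise over triplicate slides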
[7] = tested on: Chordin-like protein 2 (CHRDL2); experiment: compounds binding chordin-like 2 – biochemical, small-molecule microarray, 635 nm fluorescence, primary screen (AID 1126); settings: fluorescence 635 nm, higher = more signal;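 further: printed compound slides probed with Chrdl2 protein at 4 µg/mL for 1 h at 4 C; score merges 667 nm emission intensity with signal to noise over three replicate slides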
[8] = target: Concanavalin-A (Canavalia ensiformis) (UniProt P02866); experiment: compounds binding concanavalin A lectin – biochemical, small-molecule microarray, Alexa647 label, 635 nm, artefact control for SMM control protein annotation, primary screen (AID 1127); settings: ConA-A647 binding fluorescence, higher = more signal;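 further: z combines 667 nm emission intensity with signal-to-noise across three replicate slides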
[9] = compounds binding Alexa647 anti-His antibody – biochemical, small-molecule microarray, 635 nm fluorescence, artefact control for SMM control protein annotation, primary screen (AID 1128); settings: higher = more signal;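 further: score merges feature fluorescence with signal-to-noise for each printed compound spot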
[10] = tested on: Human papillomavirus type 1a E7 protein (residues 1-88); experiment: HPV1a E7 small-molecule binders, primary screen, biochemical, small-molecule microarray, residues 1-88, 635 nm (AID 1129); settings: small-molecule microarray binding, fluorescence 635 nm; higher = more signal
[11] = target: Focal adhesion kinase 1 (Homo sapiens) (UniProt Q05397); experiment: PTK2 protein binding on printed compound slides – biochemical, small-molecule microarray, 635/667 nm fluorescence, BSA, DTT, primary screen (AID 1130); settings: 635 nm fluorescence, higher = more signal;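 further: composite of spot emission at 667 nm and signal to noise over triplicate slides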
[12] = tested on: Fibrinogen (Alexa647-labelled); experiment: Alexa647-fibrinogen binding to printed small molecules – biochemical, small-molecule microarray, 635/667 nm fluorescence, artefact control for SMM control-protein annotation, profiling panel (AID 1131); settings: fibrinogen-A647 binding fluorescence, higher = more signal;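 further: z-score merges 667 nm fluorescence with per-spot signal-to-noise over triplicate slides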
[13] = target: Follistatin (Homo sapiens) (UniProt P19883); experiment: FST protein binding to printed compounds – biochemical, small-molecule microarray, 635/667 nm fluorescence, primary screen (AID 1132); settings: 635 nm fluorescence, higher = more signal
[14] = target: Fibroblast growth factor 2 (Homo sapiens) (UniProt P09038); experiment: basic fibroblast growth factor binding to printed compounds – biochemical, small-molecule microarray, 635/667 nm fluorescence, primary screen (AID 1133); settings: FGF2, fluorescence 635/667, higher = more signal
[15] = JC-1 mitochondrial potential readout, lung cancer cells – cell-based, A549, JC-1 fluorescence, basal, 24 h, 100 nL, profiling panel (AID 1138); settings: higher = more signal;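 further: A549 lung adenocarcinoma cells under basal conditions with no added stimulus; test concentration not given here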
Lefty1 = Lefty1 protein binding to printed compounds – biochemical, small-molecule microarray, 635/667 nm fluorescence, primary screen (AID 1139); settings: fluorescence 635/667, higher = more signal
[16] = tested on: wheat germ agglutinin (Triticum aestivum), Alexa647-labelled; experiment: Alexa647-WGA lectin binding to printed small molecules – biochemical, small-molecule microarray, 635/667 nm fluorescence, artefact control for SMM control-protein annotation, profiling panel (AID 1140); settings: WGA-A647 binding, 635 nm fluorescence, higher = more signal;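 further: score merges 667 nm feature emission with signal to noise over triplicate slides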
[17] = target: Luciferin 4-monooxygenase (Photinus pyralis) (UniProt P08659); experiment: inhibition of purified Photinus pyralis luciferase – biochemical, luminescence, purified enzyme, 2006 set, primary screen (AID 1141); settings: purified firefly luciferase, SteadyGlo luminescence, 30 min; higher = more signal, called active from +8 up or from −8 down;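 further: cell-free assay with purified firefly luciferase at 100 ng per well in PBS; test concentration not given here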
Luciferin 4-monooxygenase (Photinus pyralis), sequence (P08659 whole entry, looked up): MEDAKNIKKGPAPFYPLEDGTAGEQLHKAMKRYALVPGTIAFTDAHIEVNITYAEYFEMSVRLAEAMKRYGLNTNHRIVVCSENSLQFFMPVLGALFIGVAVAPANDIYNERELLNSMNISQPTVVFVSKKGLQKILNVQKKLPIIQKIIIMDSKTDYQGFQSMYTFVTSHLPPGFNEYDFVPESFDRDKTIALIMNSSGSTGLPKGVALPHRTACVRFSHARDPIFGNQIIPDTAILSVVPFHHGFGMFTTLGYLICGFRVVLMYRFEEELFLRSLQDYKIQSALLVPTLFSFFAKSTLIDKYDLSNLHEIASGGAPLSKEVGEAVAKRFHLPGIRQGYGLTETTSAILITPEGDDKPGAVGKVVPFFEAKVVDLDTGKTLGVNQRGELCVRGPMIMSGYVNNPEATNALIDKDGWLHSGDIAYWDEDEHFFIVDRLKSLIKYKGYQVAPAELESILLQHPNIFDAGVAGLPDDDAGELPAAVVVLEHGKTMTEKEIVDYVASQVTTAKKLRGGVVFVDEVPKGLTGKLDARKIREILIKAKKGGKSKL

Focal adhesion kinase 1 (Homo sapiens), sequence (Q05397 whole entry, looked up): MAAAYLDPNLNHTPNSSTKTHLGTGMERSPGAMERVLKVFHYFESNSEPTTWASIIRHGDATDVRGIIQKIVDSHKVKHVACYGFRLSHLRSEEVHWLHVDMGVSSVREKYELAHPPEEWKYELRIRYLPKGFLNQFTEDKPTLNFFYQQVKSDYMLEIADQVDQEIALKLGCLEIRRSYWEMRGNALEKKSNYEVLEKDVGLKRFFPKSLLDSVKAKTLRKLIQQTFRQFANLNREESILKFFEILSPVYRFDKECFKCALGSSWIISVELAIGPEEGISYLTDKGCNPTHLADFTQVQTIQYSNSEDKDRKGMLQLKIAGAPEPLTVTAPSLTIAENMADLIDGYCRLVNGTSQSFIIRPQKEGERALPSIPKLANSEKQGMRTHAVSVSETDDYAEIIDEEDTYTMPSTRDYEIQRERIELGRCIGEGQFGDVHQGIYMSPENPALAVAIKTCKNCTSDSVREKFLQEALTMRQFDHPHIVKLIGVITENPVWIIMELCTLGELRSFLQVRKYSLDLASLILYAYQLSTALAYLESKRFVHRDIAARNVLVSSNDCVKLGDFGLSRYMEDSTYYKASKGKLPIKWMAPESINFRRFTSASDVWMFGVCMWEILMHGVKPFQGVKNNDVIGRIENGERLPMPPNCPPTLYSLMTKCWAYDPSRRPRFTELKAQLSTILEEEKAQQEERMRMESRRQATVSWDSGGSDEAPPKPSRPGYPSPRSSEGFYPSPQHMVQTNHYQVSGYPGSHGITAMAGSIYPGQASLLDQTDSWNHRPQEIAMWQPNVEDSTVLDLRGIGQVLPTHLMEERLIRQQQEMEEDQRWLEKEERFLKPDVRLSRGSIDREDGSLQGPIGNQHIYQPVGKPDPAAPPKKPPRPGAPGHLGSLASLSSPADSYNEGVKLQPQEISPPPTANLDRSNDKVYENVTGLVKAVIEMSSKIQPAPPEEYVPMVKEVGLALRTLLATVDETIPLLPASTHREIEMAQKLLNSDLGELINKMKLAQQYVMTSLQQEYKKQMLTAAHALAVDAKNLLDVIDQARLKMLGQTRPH
Fibroblast growth factor 2 (Homo sapiens), sequence (P09038 whole entry, looked up): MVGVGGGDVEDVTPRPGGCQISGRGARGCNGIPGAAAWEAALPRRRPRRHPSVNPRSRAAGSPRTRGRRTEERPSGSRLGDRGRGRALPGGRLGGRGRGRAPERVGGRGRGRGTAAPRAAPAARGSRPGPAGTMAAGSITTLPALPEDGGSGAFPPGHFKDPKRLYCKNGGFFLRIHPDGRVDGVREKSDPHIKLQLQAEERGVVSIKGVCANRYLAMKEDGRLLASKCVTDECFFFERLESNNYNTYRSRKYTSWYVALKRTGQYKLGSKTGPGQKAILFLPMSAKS
Concanavalin-A (Canavalia ensiformis), sequence (P02866 whole entry, looked up): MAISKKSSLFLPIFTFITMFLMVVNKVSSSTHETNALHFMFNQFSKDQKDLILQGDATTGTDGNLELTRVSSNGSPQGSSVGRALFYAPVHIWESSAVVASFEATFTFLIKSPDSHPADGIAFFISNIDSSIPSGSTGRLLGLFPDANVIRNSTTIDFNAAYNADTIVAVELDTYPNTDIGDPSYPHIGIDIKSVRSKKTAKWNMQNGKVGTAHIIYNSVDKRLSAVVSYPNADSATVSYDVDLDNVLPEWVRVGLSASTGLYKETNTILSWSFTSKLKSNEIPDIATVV
Follistatin (Homo sapiens), sequence (P19883 whole entry, looked up): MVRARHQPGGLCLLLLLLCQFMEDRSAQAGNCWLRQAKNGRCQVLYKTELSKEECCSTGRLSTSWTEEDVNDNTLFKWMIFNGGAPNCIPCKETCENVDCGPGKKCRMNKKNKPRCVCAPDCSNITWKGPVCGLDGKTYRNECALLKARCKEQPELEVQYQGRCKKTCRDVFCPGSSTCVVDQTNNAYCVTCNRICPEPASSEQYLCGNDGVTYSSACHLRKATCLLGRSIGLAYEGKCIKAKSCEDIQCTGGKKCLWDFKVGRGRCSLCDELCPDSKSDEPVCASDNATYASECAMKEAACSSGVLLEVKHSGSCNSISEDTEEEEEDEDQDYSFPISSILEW
Albumin (Bos taurus), sequence (P02769 whole entry, looked up): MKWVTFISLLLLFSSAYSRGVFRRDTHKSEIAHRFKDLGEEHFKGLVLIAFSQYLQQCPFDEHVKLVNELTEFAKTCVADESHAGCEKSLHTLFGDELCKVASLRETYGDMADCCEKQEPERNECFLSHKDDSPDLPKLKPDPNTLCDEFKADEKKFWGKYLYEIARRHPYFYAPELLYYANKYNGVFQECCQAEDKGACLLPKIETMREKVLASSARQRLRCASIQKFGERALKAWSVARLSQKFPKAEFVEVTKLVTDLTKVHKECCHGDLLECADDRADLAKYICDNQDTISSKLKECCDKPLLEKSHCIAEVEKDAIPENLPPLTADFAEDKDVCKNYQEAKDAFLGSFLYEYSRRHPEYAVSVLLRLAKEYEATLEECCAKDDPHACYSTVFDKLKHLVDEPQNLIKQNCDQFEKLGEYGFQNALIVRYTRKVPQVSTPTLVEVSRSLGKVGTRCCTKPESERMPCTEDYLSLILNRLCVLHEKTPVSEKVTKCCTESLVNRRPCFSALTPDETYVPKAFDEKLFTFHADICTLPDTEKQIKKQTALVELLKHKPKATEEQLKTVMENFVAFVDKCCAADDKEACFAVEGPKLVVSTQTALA

SMILES	composite z-score (Albumin (Bos taurus))	composite Z-score [1]	composite z-score [2]	composite z-score [3]	composite z-score [4]	composite z-score [5]	composite z-score [6]	composite z-score (Sam68 (KHDRBS1))	composite z-score [7]	composite z-score [8]	composite z-score [9]	composite z-score [10]	composite z-score [11]	composite z-score [12]	composite z-score [13]	composite z-score [14]	z-score [15]	composite z-score (Lefty1)	composite z-score [16]	z-score [17]
CC(C)C[C@@H]1NC(=O)[C@@H]2C[C@H](C(=O)NCCCCCNC(=O)CS)[C@H](c3ccc(O)cc3)N2C1=O	-0.0368	-0.442 (inactive)	-0.101	-0.104	0.36	2.1	-0.646	0.92	0.652	0.374	2.52	-0.0315	0.322	0.0178	0.815	1.24	-0.976	0.627	0.263	0.448 (inactive)
COCCCNC(=O)[C@@]1(CCC(=O)OC(C)(C)C)N=C(c2ccc(OCCCO)cc2)O[C@H]1c1ccccc1	0.838	0.0999 (inactive)	0.141	-0.0237	0.696	2.94	0.584	0.748	-0.864	0.525	2.41	1.22	0.0039	0.986	1.36	0.295	1.42	-0.568	0.597	-0.173 (inactive)
COCCOC(=O)N1C(=O)[C@@]2(c3cc(C#CCNC(N)=O)ccc31)[C@H](C(=O)Nc1nc3ccccc3s1)[C@H]1C(=O)O[C@H](c3ccccc3)[C@H](c3ccccc3)N1[C@@H]2c1ccc(O)cc1	-0.376	-0.263 (inactive)	0.0203	-0.0094	0.214	0.734	0.16	1.02	0.306	1.1	0.216	0.93	0.164	0.9	1.31	0.802	-2.44	0.392	0.934	-0.518 (inactive)
COC(=O)[C@@]1(Cc2ccccc2)[C@H]2c3cc(C(=O)N(C)C)n(CCF)c3C[C@H]2CN1C(=O)c1ccccc1	1.11	0.507 (inactive)	0.62	0.334	0.531	3.26	1.08	0.302	-0.927	0.517	2.32	0.728	0.326	0.339	0.0139	-0.551	0.551	-0.773	0.969	1.02 (inactive)
COC(=O)[C@@]1(Cc2ccccc2)[C@H]2c3cc(C(=O)N(C)C)n(Cc4nc5ccccc5[nH]4)c3C[C@H]2CN1C(=O)c1ccccc1	1.01	0.0729 (inactive)	0.266	0.0576	0.826	3.44	0.972	1.24	-0.538	1.09	1.85	1.24	0.872	1.03	0.804	-0.378	0.157	-0.414	0.779	-1.77 (inactive)

— PubChem BioAssay
